Screening data (PubChem BioAssay)
The list is not random: actives were taken first. Their share in the collection is about 11%.
G9a inh: G9a (human) methyltransferase inhibition | Q96KQ7 | G9a H3K9 monomethylation, AlphaScreen, 2 h | Potency, µM (top dose mostly 102 µM), without a hit: top-dose activity, negative = inhibition, usual class: inhibitors | hit rate 8.8% among 350,000 | AID 504332; also: % is scaled to controls: 0 for no effect and ±100 for the full control effect; nearly all actives have a fitted effect of over 75% in size
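Step 1: enzyme (final 20 nM) with compound, 15 min RT. Step 2: substrate peptide 500 nM and SAM 20 uM, 2 h RT. Step 3: anti-H3K9me1 antibody and AlphaScreen beads, 10 min, then plate read.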
JMJD2A Tudor inh: JMJD2A Tudor domain (human) inhibition; AID 504339; hit rate 4.4% among 390,000; AlphaScreen JMJD2A-Tudor / H3K4me3 peptide binding; Potency, µM (series often up to 114 µM), for inactives: top-dose activity change, negative = inhibition, hits mostly inhibitors; O75164; also: % is scaled to controls: 0 for no effect and ±100 for the full control effect; nearly all actives have a fitted effect of over 50% in size
PLK1 PBD inh: inhibitors of human PLK1 polo-box domain binding. Potency, µM, inactives show max response, negative = inhibition, usual class: inhibitors. hit rate 2.8% among 360,000. AID 720504. Plk1 PBD binding of FITC phosphopeptide, fluorescence polarization; also: series mostly up to about 57 µM; % is scaled to controls: 0 for no effect and ±100 for the full control effect; nearly all actives have a fitted effect of over 65% in size
BAZ2B block: blocks human BAZ2B; AlphaScreen BAZ2B-H3K14Ac peptide displacement; Q9UIF8; Potency, µM (series often up to 114 µM), for inactives: top-dose activity change, negative = inhibition, most hits filed as inhibitors; hit rate 4.4% among 360,000; also: % is scaled to controls: 0 for no effect and ±100 for the full control effect; nearly all actives have a fitted effect of over 60% in size
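AlphaScreen displacement of biotin-H3(5-23)K14Ac peptide (50 nM final) from BAZ2B (50 nM final) in PBS pH 7.4, 0.01% Tween-20; complex preformed 30 min RT, then compounds (top 110 uM) 30 min RT, beads 20 min dark.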
HP1b binding inh: inhibitors of HP1-beta chromodomain binding to methylated histone tails. AlphaScreen HP1-beta / biotin-H3K9me3 peptide binding. hit rate 0.56% among 390,000. Potency, µM (series often up to 114 µM), for inactives: top-dose activity change, negative = inhibition, actives largely listed as inhibitors; also: nearly all actives have a fitted effect of over 70% in size
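AlphaScreen: HP1-beta (50 nM) preformed 30 min with biotin-H3(1-18)K9me3 peptide (50 nM) in PBS pH 7.4, 0.01% Tween-20. Compound added for 30 min at RT, then streptavidin donor/nickel chelate acceptor beads (10 ug/mL) for 30 min.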
VDR inhibitor: vitamin D3 receptor (human) inhibition | P11473 | VDR-SRC2-3 peptide fluorescence polarization, 2 h | Potency, µM, without a hit: max response, negative = inhibition, actives largely listed as inhibitors | hit rate 0.93% among 400,000; also: % is scaled to controls: 0 for no effect and ±100 for the full control effect
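Inhibition of the VDR/SRC2-3 peptide interaction is quantified by fluorescence polarization. Compounds (23 nl, pintool) incubate with the reagents for 2 hours at ambient room temperature.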
* hit, by the source's call; ? = inconclusive; / = no result given; [ ] = another dose, or the depositor's remark. Calls follow the shape of the dose curve; as a rule, active = well fitted curve in the direction sought with a large enough effect; inconclusive = small, poorly fitted or top-dose-only effect, or another doubt; inactive = no such curve, though single readings can be large; an effect the other way counts as inactive or inconclusive. Potency is read from the fitted curve at half-maximal effect.

SMILES	G9a inh	JMJD2A Tudor inh	PLK1 PBD inh	BAZ2B block	HP1b binding inh	VDR inhibitor
COc1ccc(CNCc2ccccc2C(F)(F)F)cc1	8.9µM*	28µM*	-8%	79µM*	?	-28%
Cc1cc(C)n(CC(=O)NNC(=O)C2CC(=O)N(Cc3ccccc3Cl)C2)n1 (stereo unspecified)	45µM*	-4%	1%	-1%	36%	-10%
C/C=C\C=C\C(=O)Nc1cccc(C2=NOC3(C2)C[C@@H](C(N)=O)N(C(=O)C(c2ccccc2)c2ccccc2)C3)c1 (stereo partly specified)	?	-36%	-20%	?	15%	-22%
O=C1N=c2ccccc2=C1c1sc(Nc2cccc(O)c2)nc1O	?	?	-10%	56µM*	-15%	-15%
O=C(NCCc1ccc(F)cc1)Nc1ccc([N+](=O)[O-])cc1	?	-25%	2%	-21%	20%	5%
CC1CCC(NC(=O)COC(=O)CNC(=O)c2ccc3ccccc3c2)CC1 (stereo unspecified)	9%[12.7 µM]	-20%	-2%	1%	38%	-18%
CC(C(=O)N1CCOCC1)N1C(=O)c2cccc3cccc(c23)C1=O (stereo unspecified)	?	-1%	-2%	-12%	24%	-9%
CCCCCn1c(=O)[nH]c2cc(C(=O)NCc3ccccn3)ccc2c1=O	40µM*	?	-14%	79µM*	11%	22%
Nc1ccc(N2CCCCC2)c2nonc12	/	56µM*	-28%	25µM*	?	20µM*
Cn1cccc1/C=N/NC(=O)c1cccc(OC(F)(F)C(F)F)c1	?	79µM*	?	?	?	?
COc1ccccc1CNC(=O)c1ccccc1SCC(=O)NCc1ccco1	3.2µM*	-34%	-19%	8%	0%	-15%
O=C(CSc1n[nH]c(-c2ccccc2Cl)n1)NCc1ccc(F)cc1	5%[59 µM]	-11%	/	3%	19%[57 µM]	20%
CC1(C)CC(=O)C(N=Nc2cc(C(F)(F)F)ccc2Cl)=C(O)C1	?	-35%	-4%	?	4%	-22%
CN(C)S(=O)(=O)c1ccc(C(=O)Oc2cc(=O)[nH]c3ccccc23)cc1	71µM*	-14%	8.4µM*	-2%	44%	-13%
CCCCN(CC(=O)NC1CCCC1)C(=O)C(=O)Nc1ccc2c(c1)OCCO2	7%	79µM*	?	0%	5%	?
CC(C)(C)NC(=O)C(c1ccc(O)cc1)N(Cc1ccco1)C(=O)Cn1nnc(-c2cccs2)n1 (stereo unspecified)	20µM*	?	-1%	-32%	2%	-2%
CC(=O)Nc1cccc(NC(=O)CSc2nccn2C2CCCC2)c1	-20%[59 µM]	-16%	/	-3%	40%	14%
CCOC(=O)C1(C)NC(c2ccco2)C2C(=O)N(C)C(=O)C21 (stereo unspecified)	?	-18%	?	2%	-7%	24%
O=c1c2cc3c(cc2nc2sc(Nc4cccc([N+](=O)[O-])c4)nn12)OCO3	1.4µM*	-18%	/	?	43%	0%
CCCN1CCc2nc(N3CCN(c4ncccn4)CC3)ncc2C1	32µM*	89µM*	/	50µM*	26%	21%
CN(C)S(=O)(=O)Nc1cccc(-c2cn3c(n2)SCC3)c1	3%	-24%	?	-34%	-2%[57 µM]	-21%
Cn1c(SCC(=O)NCc2cccs2)nnc1-c1ccc(O)cc1	7%	?	24µM*	-1%	-23%	?
Cc1ccc(NC(=O)c2ccc(CSc3nccc(C)n3)cc2)cc1	4%	-15%	-6%	2%	27%	16%
CC1CCCC(NC(=O)CCS(=O)(=O)c2ccc3c(c2)NC(=O)CS3)C1C (stereo unspecified)	57%	?	30µM*	-12%	10%	?
COc1ccccc1CNS(=O)(=O)c1ccc2[nH]c3c(c2c1)CCCCC3	-7%[59 µM]	?	/	18%[57.1 µM]	-15%	3%
SMILES	G9a inh	JMJD2A Tudor inh	PLK1 PBD inh	BAZ2B block	HP1b binding inh	VDR inhibitor
CC(C)c1ccc(N(C(=O)c2snc(C(N)=O)c2N)C(C(=O)NCC2CCCO2)c2ccc(N(C)C)cc2)cc1 (stereo unspecified)	13µM*	18µM*	-3%	22µM*	?	3%
OCCNc1ncnc2c1cnn2Cc1ccccc1	5%	-6%	-15%	-3%	28%	6%
CCc1ccc[n+](-c2[nH]c(=O)sc2/C=N/N=C(\[O-])CCn2c3ccccc3c3ccccc32)c1	45µM*	-30%	-7%	?	?	4%
Cc1ccc(NC(=O)CN2CCc3ccccc3C2)cc1S(=O)(=O)N(C)C	10µM*	3.2µM*	-17%	50µM*	?	-19%
CCN(CC)c1ccc(/C=C2/C(=O)c3ccc(C(=O)O)cc3C2=O)cc1	13µM*	?	6%	25µM*	35µM*	-1%
COc1ccc(OC)c(-n2c(SC)nnc2-c2c[nH]c3ccccc23)c1	?	-19%	3%	2%	29%	-15%
O=c1c2ccccc2nc2oc3ccccc3n12	25µM*	-13%	?	5%	-10%	-14%
C=CCc1cc(/C=C/c2nc(O)c([N+](=O)[O-])c(=O)[nH]2)cc(OC)c1O	50µM*	-26%[57.1 µM]	-21%	?	-6%	79µM*
N#C/C(=C\c1ccc(F)cc1F)S(=O)(=O)c1ccccn1	/	-1%	?	-1%	23%	10%
Cc1cccnc1NC(=S)NCCc1ccccc1	0.71µM*	20µM*	-17%	35µM*	?	-3%
O=C(O)c1ccc(N=Nc2c(O)[nH]c3ccc(Br)cc23)cc1	8%[2.33 µM]	?	?	79µM*	21%	-8%
CCc1cccc(CC)c1NC(=O)CN(C)S(=O)(=O)c1ccc2c(c1)n(C)c(=O)c(=O)n2C	-3%[59 µM]	-10%	/	4%	35%	-16%
O=C(Nc1ccccc1)N1CC2(CCN(S(=O)(=O)c3ccccc3)CC2)C1	0%[12.7 µM]	/	/	/	/	2%
CCN1CCN(c2ccc(S(=O)(=O)N3CCCCC3)cc2NC(=O)C(C)Oc2ccc(F)cc2)CC1 (stereo unspecified)	?	?	3%	?	-14%	-7%
O=C(NN=Cc1c(O)ccc2ccccc12)C1CC1	/	-12%	-9%	/	22%	-5%
COC(=O)c1scc(C)c1NC(=O)c1ccccc1F	4%	-7%	1%	-1%	43%	4%
CSCCC(NC(=O)c1ccco1)C(=O)N1CCN(C(c2ccccc2)c2ccccc2)CC1 (stereo unspecified)	?	?	-14%	-36%	-15%	-7%
CC(C)OCCCN1CN(S(=O)(=O)c2cccs2)c2nc3ccccc3nc21	20µM*	2%	4%	-24%	47%	-10%
CCCCC1CCC(C(=O)N(CC(C)C)c2c(N)n(Cc3ccccc3)c(=O)[nH]c2=O)CC1 (stereo unspecified)	-1%[0.501 µM]	-26%	3%	?	31%	-1%
